This passage reports outcome and AC50 results from PubChem BioAssay (EPA / NIEHS).

Calls of active or inactive are those of the source. Rule for the calls: active = hit-call score of the fitted dose curve at least 0.9, where 1 is the maximum; inactive = score below 0.9.

Read-out in this assay: TIMP metallopeptidase inhibitor 2 (TIMP2), TIMP2 (gene 7077)
As to the kind of experiment: BSK_KF3CT_TIMP2: BioMAP Diversity Plus: KF3CT Assay for TIMP metallopeptidase inhibitor 2 (TIMP2) Biomarker Activity (AID 2283071). The note with it: primary human keratinocytes with fibroblasts; actives raise or lower the signal. The protocol:
BSK_KF3CT is a cell-based, multiplexed-readout assay that uses keratinocytes and foreskin fibroblasts, a human skin primary cell co-culture, with measurements taken at 24 hours after chemical dosing in a 96-well plate.BSK_KF3CT_TIMP2 is an assay component measured in the BSK_KF3CT assay. It measures TIMP-2 antibody related to regulation of gene expression using ELISA technology.Data from the assay component BSK_KF3CT_TIMP2 was analyzed into 1 assay endpoint. This assay endpoint, BSK_KF3CT_TIMP2, was analyzed with bidirectional fitting relative to DMSO as the negative control and baseline of activity. Using a type of binding reporter, gain or loss-of-signal activity can be used to understand changes in the signaling as they relate to the gene TIMP2. Furthermore, this assay endpoint can be referred to as a primary readout, because this assay has produced multiple assay endpoints where this one serves a signaling function. To generalize the intended target to other relatable targets, this assay endpoint is annotated to the protease inhibitor intended target family, where the subfamily is metalloproteinase inhibitor.
The levels of cell surface (or secreted, indicated by the prefix "s") biomarker endpoints were measured by ELISA. Overt cytotoxicity to cells in confluent adherent cultures (all systems other than the BT system) was assessed by measuring total protein levels using sulforhodamine B (SRB) staining in parallel cultures at the time of biomarker measurements, indicated as SRB endpoints. For proliferation assays for adherent cell types, individual cell types are cultured at sub-confluence and relative cell numbers quantified by SRB staining at time points optimized for each system (48 h: 3C and CASM3C systems; 72 h: BT and HDF3CGF systems; 96 h: SAg system). SRB was performed by staining cells with 0.1% SRB after fixation with 10% TCA and reading wells at 560 nm.Viability and proliferation of PBMC (T cells) was quantified by Alamar Blue reduction for the SAg and BT systems. For PBMC viability (referred to as PBMC Cytotoxicity within the assay endpoint names), cells were plated (75,000/well in a 96-well plate) and then chemical samples added for 1 h before addition of activators, SEB and TSST-1 (20 ng/mL final concentration each). Cells were incubated for 90 h. Then, Alamar Blue (20 uL/well) (Invitrogen, Cat DAL1100) was added for 6 h, and the plates were read with a fluorescence microplate reader at 546/580 nm (excitation/emission). For PBMC proliferation, cells were plated and activated as above but incubated for only 16 h prior to addition of Alamar Blue. Plates were read after 6 h.
As to `CCOP(=S)(OCC)SCCSCC`, the result was inactive.

For the molecule `CSc1nnc(C(C)(C)C)c(=O)n1N`, the result was inactive.

Regarding `CCOP(=S)(OCC)Oc1ccc([N+](=O)[O-])cc1`, the result was inactive.

As usually defined, the AC50 is the concentration at which the activity in the assay is half-maximal. In the case of `CCCOCC(=Nc1ccc(Cl)cc1C(F)(F)F)n1ccnc1`, the half-maximal activity concentration (AC50) is 31.7 µM (active).

Consider `CCOC(=O)COc1cc(-c2nn(C)c(OC(F)F)c2Cl)c(F)cc1Cl`, for which the result was inactive.

Consider `CCCCOC(=O)[C@@H](C)Oc1ccc(Oc2ccc(C#N)cc2F)cc1`, for which the outcome was inactive.

For the molecule `O=c1ccc(=O)[nH][nH]1`, the result was inactive.

With `CCCSP(=O)(OCC)SCCC`, the result was inactive.

With `COP(=O)(OC)OC(Br)C(Cl)(Cl)Br` (stereo not given), the AC50 is 31.3 µM (active).

In the case of `S=C1NCCN1`, the result was inactive.

In the case of `C#CCC1=C(C)C(OC(=O)C2C(C=C(C)C)C2(C)C)CC1=O` (stereo not given), the outcome was inactive.

`COP(=O)(OC)C(O)C(Cl)(Cl)Cl` (stereo not given): the outcome was inactive.

Consider `CCC(CC)Nc1c([N+](=O)[O-])cc(C)c(C)c1[N+](=O)[O-]`, for which the result was inactive.

As to `CC(COc1ccc(Oc2ccccc2)cc1)Oc1ccccn1` (stereo not given), the outcome was inactive.

On to `CCc1cccc(C)c1N(C(=O)CCl)C(C)COC` (stereo not given), for which the outcome was inactive.

Consider `Cc1nn(-c2cc(NS(C)(=O)=O)c(Cl)cc2Cl)c(=O)n1C(F)F`, for which the outcome was inactive.

In the case of `CCC(=O)Nc1ccc(Cl)c(Cl)c1`, the result was inactive.

Consider `CC[C@H](C)[C@H]1O[C@]2(C=C[C@@H]1C)C[C@@H]1C[C@@H](C/C=C(\C)[C@@H](O[C@H]3C[C@H](OC)[C@@H](O[C@H]4C[C@H](OC)[C@@H](NC)[C@H](C)O4)[C@H](C)O3)[C@@H](C)/C=C/C=C3\CO[C@@H]4[C@H](O)C(C)=C[C@@H](C(=O)O1)[C@]34O)O2`, for which the half-maximal activity concentration (AC50) is 8.99 µM (active).

Turning to `CC(C1CC1)C(O)(Cn1cncn1)c1ccc(Cl)cc1` (stereo not given), the outcome was inactive.

As to `CCCCN(CC)c1c([N+](=O)[O-])cc(C(F)(F)F)cc1[N+](=O)[O-]`, the result was inactive.

For `CN(C)[C@@H]1C(=O)C(C(N)=O)=C(O)[C@@]2(O)C(=O)C3=C(O)c4c(O)cccc4[C@@](C)(O)[C@H]3[C@H](O)[C@@H]12`, the outcome was inactive.

`CCOC(=O)CC(SP(=O)(OC)OC)C(=O)OCC` (stereo not given): the outcome was inactive.

On to `CNC(=O)ON=C(SC)C(=O)N(C)C`, for which the result was inactive.

With `CNC(=O)ON=C(C)SC`, the outcome was inactive.

Regarding `CCc1cnc(C2=NC(C)(C(C)C)C(=O)N2)c(C(=O)O)c1` (stereo not given), the result was inactive.

With `CCOP(=O)(OCC)Oc1cc(C)nc(C(C)C)n1`, the AC50 was 29.8 µM (active).

Turning to `CC(C)=CC1C(C(=O)OCN2C(=O)C3=C(CCCC3)C2=O)C1(C)C` (stereo not given), the outcome was inactive.

Turning to `CCCCSP(=O)(SCCCC)SCCCC`, the result was inactive.

Turning to `CNC(=O)Oc1cccc2c1OC(C)(C)O2`, the outcome was inactive.

As for `CC(=NC#N)N(C)Cc1ccc(Cl)nc1`, the result was inactive.

Turning to `Cc1cc(C2CC2)nc(Nc2ccccc2)n1`, the outcome was inactive.

Regarding `CCCOc1nn(C(=O)NS(=O)(=O)c2ccccc2C(=O)OC)c(=O)n1C`, the result was inactive.

On to `CCC(=NOC/C=C/Cl)C1=C(O)CC(C2CCOCC2)CC1=O` (stereo not given), for which the outcome was inactive.

Turning to `CCOP(=S)(OCC)Oc1ccc2c(C)c(Cl)c(=O)oc2c1`, the result was inactive.

With `CN(C)NC(=O)CCC(=O)O`, the result was inactive.

As for `CCOP(=O)(SC(C)CC)N1CCSC1=O` (stereo not given), the outcome was inactive.

As for `Nc1nc(N)nc(NC2CC2)n1`, the outcome was inactive.

`CCOP(=S)(OCC)Oc1cc(C)nc(C(C)C)n1`: the result was inactive.

For the molecule `CCc1cccc(CC)c1N(COC)C(=O)CCl`, the result was inactive.

As to `N#CSCSC#N`, the AC50 was 5.72 µM (active).
